This is an account of results in the supplement of paper PMC10105736.

Assay in all cases: MAPPIT interaction score (arbitrary units); higher = stronger binary interaction signal, active = hit call of the paper
The target of assay [1] is RPA2. As to conditions: MAPPIT configuration: N-N; pair source set: Finley_Y2H.
Assay [2] has as its target ScsbetaG. As to conditions: MAPPIT configuration: N-N; pair source set: Finley_Y2H.
In assay [3] the target is RIC-3. The conditions noted are these: MAPPIT configuration: N-C; pair source set: screen_3.
The target in assay [4] is Sod3. As to conditions: MAPPIT configuration: N-C; pair source set: screen_4.
In assay [5] the target is Rab26. The conditions noted are these: MAPPIT configuration: N-N; pair source set: Lit-BS-16.
Assay [6] addresses ReepB. The conditions noted are these: MAPPIT configuration: N-N.
In assay [7] the target is REPTOR-BP. As to conditions: MAPPIT configuration: N-N; pair source set: Curagen_high_conf.
For assay [8], the target named is Pten. As to conditions: MAPPIT configuration: N-N; pair source set: DPIM.
The target in assay [9] is Pu. As to conditions: MAPPIT configuration: N-C; pair source set: screen_4.
The target in assay [10] is Psi. As to conditions: MAPPIT configuration: N-N; pair source set: Lit-BM-16.
For assay [11], the target named is RFeSP. As to conditions: MAPPIT configuration: N-N; pair source set: RRS.
The target in assay [12] is Ptp61F. The conditions noted are these: MAPPIT configuration: N-N; pair source set: Lit-BS-16.
Assay [13] concerns the target Rbp1. The conditions noted are these: MAPPIT configuration: N-N; pair source set: Finley_Y2H.
The target of assay [14] is RpL12. As to conditions: MAPPIT configuration: N-N; pair source set: Lit-BS-16.
Assay [15] deals with Rgk3. The conditions noted are these: MAPPIT configuration: N-N; pair source set: Curagen_low_conf.

Values without a mark were called inactive.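 How the source made its calls: active = MAPPIT score above the 99th percentile of random reference set scores in the same batch; inactive = at or below it.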
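Further: HEK293T cells with Epo stimulation, STAT-responsive firefly luciferase reporter, fold induction versus unstimulated cells divided by the larger fold induction of two negative controls lacking either bait or prey.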

B1: Lip3 (protein)
chain: MTRGALKVTILLVGLGLVLAGSRPISDCGERIEDDGYPMERHEVVTSDNYILTMHRIPYSPKTGESSNRPVAFLMHGMLSSSSDWVLMGPERSLAYMLADAGYDVWMGNARGNTYSKAHKYWPTYWQIFWNFSWNEIGMYDVPAMIDYVLAKTGQQQVQYVGHSQGTTVYLVMVSERPEYNDKIKSAHLLGPAAYMGNMKSPLTRAFAPILGQPNAIVEVCGSMEFMPSNKFKQDLGIEMCQATSPYADMCANEIFLIGGYDTEQLDYELLEHIKATSPAGASVNQNLHFCQEYNSGKFRKFDYTALRNPYEYGSYFPPDYKLKNAKAPVLLYYGANDWMCDVSDVRKLRDELPNMALDYLVPFEKWAHLDFIWGTEARKYVYDEVLKQMQSYE
On to B1, for which the results for the MAPPIT interaction score in assay [1] and in [2] were 0.346 and 1.35, respectively.

B2: Nplp2 (protein)
chain: MAKLAICILVFALFALALSARVPREESNPAQEFLTKAQGDFNEFIEKLKALDAKKVEGLFKDGLNTVQEGLQKLNETFLQAPAAST
Take B2: the MAPPIT interaction score was 0.0485 in assay [3] and 2.23 in [4].

B3: Phb1 (protein)
chain: MAAQFFNRIGQMGLGVAVLGGVVNSALYNVEGGHRAVIFDRFTGIKENVVGEGTHFFIPWVQRPIIFDIRSQPRNVPVITGSKDLQNVNITLRILYRPIPDQLPKIYTILGQDYDERVLPSIAPEVLKAVVAQFDAGELITQREMVSQRVSQELTVRAKQFGFILDDISLTHLTFGREFTLAVEMKQVAQQEAEKARFVVEKAEQQKLASIISAEGDAEAAGLLAKSFGEAGDGLVELRRIEAAEDIAYQLSRSRGVAYLPSGQSTLLNLPSTIAQ
For B3, the MAPPIT interaction score in assay [5] is 0.345.

B4: wol (protein)
chain: MWTCLCQLCFYLLSTLAVAALSIAALVLYKTKPYPNIKRHKDEETFLDPHTIKTVTFPSLEDSPSLELSVIVPAYNEEQRLPSMLDECLAFLEQKSAGTPNFTYEVIVVSDGSQDATVSVALGYSKKHGAEKVRVLELIENRGKGGAVRMGMLSARGRNLLFADADGATKFPDYDKLEVALKQLAPEWRDDGIAIGSRAHLENDAIATRSFFRTILMHGFHFLVWLFAVRSIRDTQCGFKLFTRTTARKLFTSLHVERWAFDVELLYLAENLKLPMSEVAVRWTEIDGSKLTPFWSWLQMGRDLFMIWVRYLVGAWRIASIQKKEK
For B4, the MAPPIT interaction score in assay [6] (pair source set: Lit-BS-16) is 0.541.

B5: REPTOR (protein)
chain: MTENQLYPMSSEFFDTGSNSSSNTLKYDLYSLGSTVVGAALPTLTINTGYGSSSSNNNNTNNNNNNSSSHSSSSNCSTSTTNTCNVMLSTTAITIPRSSNHNQIHHHPYQQSDLQTPRHHPSPLHTLPSMTHQQNQLQQQQQQQHHNQQQQLQQSHLALGELSDFGLDALDAASLSPTLLQDVSLSAVSPLSTTLYNGNTSGAGSSNGIGSGSGGYFTPDMSHSLSLNVVSEQVLLQEATTPNELLYEMTPNSNAMWSDISSAIIHTKHEPFSLDDDYIFPNDKAEIQAADLSDLNGGDFLDVIGNIEDFLPQTAVTQSVNFLLSPQAQGQDALVAPPMELLQQQQQNHQQLQVGSLPQLQTLLTLSQQQQSNSSSTSPYEIYHSTPQKPQQQQLSASFSPGSQASQSPLTPPPPPHANRPQYQMVKSRNMQELIKKGFPMSSPPERSILSQSAALSPGGSSGFGSSASGNSTTTSNQTSGSAVRKSFGYQSAVENSQLSRLSSSAPTHLGLEHIWMRREPRQHLLSTGSLAEAESFSSLSTGSVLSPDGIDFSQDDEDDNSSENSDNYDDCSSDNGLSEDEDETRTSTPNHLSSSKGKERFFWQYNVQAKGPKGKRLVFQSKLEDPHVLNEVTDPVFSPTCSVRGIKVYKHSGKARKGDGNDLTPNARKLHNIGKELDKLSRTINDMTPVSELPFNVRPKSRKEKNKLASRACRLKKKAQHEANKIKLFGLEIEHSEFNVKAVEISYNPSIFVL
For B5, in assay [7], the MAPPIT interaction score is 0.721.

B6: mTerf3 (protein)
chain: MFCSALRNILRNSQNAAKNATITSQIRNLRGQQSVHHEVEVLTSPGITTKQNDKKTEPAECEGSKEVALDFRNREAHVPSFNLAAYVNNSSTLQQFLSLGVDLHSIERRKGLGDFVLKLDFEKNVKPYITFLVDQGVSPDDFGRMFTKNPLLFKEDLDDLQTRVNYLKSKRFSDEARQRILTQNPYWLMFSTRRVDRRLGYFQKEFKLSGHDLRLLATREPNAITYNMEHLRKSVFTLKEEMGFNAKELSDLVVRKPRLLMIPPDDLVERFSYIHQDMGLPHAQIVQCPELLASREFRLRERHEFLKLLGRAQYDPQKDLYISPKTIVEGNNFYFVRNVAKSDLETFDLFLKTR
As to B6, the MAPPIT interaction score in [8] was -0.325.

B7: Pu (protein)
chain: MSFTRQLSEMSASELNDAIDDTNFPQAHILSRGRNNSVCSTSSTSGTSSLADRQQNQAEEATAIAGTPVEEVAPAPALVPLAGNQRPRLILKTNGSSPDSDGTQPKTPLTPRTSTTPGHEKCTFHHDLELDHKPPTREALLPDMARSYRLLLGGLGENPDRQGLIKTPERAAKAMLYFTKGYDQSLEDVLNGAVFDEDHDEMVVVKDIEMFSMCEHHLVPFYGKVSIGYLPCNKILGLSKLARIVEIFSRRLQVQERLTKQIAVAVTQAVQPAGVAVVVEGVHMCMVMRGVQKINSKTVTSTMLGVFRDDPKTREEFLNLVNSK
Take B7: the MAPPIT interaction score in assay [9] is 5.06 (active).

B8: snRNP-U1-70K (protein)
chain: MTQYLPPNLLALFAAREPIPFMPPVDKLPHEKKSRGYLGVAKFMADFEDPKDTPLPKTVETRQERLERRRREKAEQVAYKLEREIALWDPTEIKNATEDPFRTLFIARINYDTSESKLRREFEFYGPIKKIVLIHDQESGKPKGYAFIEYEHERDMHAAYKHADGKKIDSKRVLVDVERARTVKGWLPRRLGGGLGGTRRGGNDVNIKHSGREDNERERERYRLEREREDREGPGRGGGSNGLDARPGRGFGAERRRSRSRERRDRERDRGRGAVASNGRSRSRSRERRKRRAGSRERYDEFDRRDRRDRERERDRDREREKKKKRSKSRERESSRERRERKRERRDRERGTGSGGDVKERKPDFRDMDVIKIKEEPVDDGYPTFDYQNATIKREIDDEDEEKYRPPPAHHNMFSVPPPPILGRGNASTNPNPDNGQQSSGDPSWWRQ
Take B8: in assay [10], the MAPPIT interaction score is 0.25.

B9: E(spl)m4-BFM (protein)
chain: MCQNKINTNNTMTIKSNKKLSYSVKKLLQKIFKQQQRVEEEQNLKNALKANSLESLESMENSRNADLESASICASLESCENEANERLSQSCEIEDYDFEQLPTVPVHFVRTAHGTFFWTAVSDLPADNDLVEPLYCSTSNAIAIPQDRWVQA
Regarding B9, in assay [11], the MAPPIT interaction score is 0.268.

B10: Cyp9f2 (protein)
chain: MLWEFFALFAIAAALFYRWASANNDFFKDRGIAYEKPVLYFGNMAGMFLRKRAMFDIVCDLYTKGGSKKFFGIFEQRQPLLMVRDPDLIKQITIKDFDHFINHRNVFATSSDDDPHDMSNLFGSSLFSMRDARWKDMRSTLSPAFTGSKMRQMFQLMNQVAKEAVDCLKQDDSRVQENELDMKDYCTRFTNDVIASTAFGLQVNSFKDRENTFYQMGKKLTTFTFLQSMKFMLFFALKGLNKILKVELFDRKSTQYFVRLVLDAMKYRQEHNIVRPDMINMLMEARGIIQTEKTKASAVREWSDRDIVAQCFVFFFAGFETSAVLMCFTAHELMENQDVQQRLYEEVQQVDQDLEGKELTYEAIMGMKYLDQVVNEVLRKWPAAIAVDRECNKDITFDVDGQKVEVKKGDVIWLPTCGFHRDPKYFENPMKFDPERFSDENKESIQPFTYFPFGLGQRNCIGSRFALLEAKAVIYYLLKDYRFAPAKKSCIPLELITSGFQLSPKGGFWIKLVQRN
Consider B10, for which, in assay [12], the MAPPIT interaction score is -0.452.

B11: Rsf1 (protein)
chain: MGDQRGTRVYVGNLTDKVKKDDLEGEFTKYGKLNSVWIAFNPPGFAFVEFEHRDDAEKACDILNGSELLGSQLRVEISKGRPRQGRRGGPMDRGGRRGDFGRHSITSGGSGGGGFRQRGSSGSSSRHTERGYSSGRSGASSYNGREGGGSGFNRREVYGGGRDSSRYSSGSSASYGRTGGQSAGRFRSRSPVGNHRF
For B11, the MAPPIT interaction score in assay [13] was 0.372.

B12: Lap1 (protein)
chain: MPLLSKCFPCFKFKREEVIDKLDYSNTPLTDFPEVWQHERTLEELYLSTTRLQALPPQLFYCQGLRVLHVNSNNLESIPQAIGSLRQLQHLDLNRNLIVNVPEEIKSCKHLTHLDLSCNSLQRLPDAITSLISLQELLLNETYLEFLPANFGRLVNLRILELRLNNLMTLPKSMVRLINLQRLDIGGNEFTELPEVVGELKSLRELWIDFNQIRRVSANIGKLRDLQHFEANGNLLDTLPSELSNWRNVEVLSICSNSLEAFPFSVGMLKSLVTFKCESNGLTELPDSISYLEQLEELVLSHNKLIRLPSTIGMLRSLRFLFADDNQLRQLPDELCSCQQLSVLSVANNQLSALPQNIGNLSKMKVLNVVNNYINALPVSMLNLVNLTSMWLSDNQSQPLVPLQYLDASTKTQLTCFMLPQVTFKMNSIQAQQQAQEQYEFVYANQQQPHASPSRRICFAEEATILSNAKAQPAPNYPSFVAAPPTPTPDQMAGSVRLMRSPTPYPKELRQMSKYVRQAQAATSSANASEVREARVVTNGQIHCDSNNANQDVVDQATTSAIYGIAPETTHIYGVYQQPQQMAHPVPTQEYYGLPLVNYEAHYQQLYVEANTPLPTTHLNGDQDYELQPLQQQPMQQQALPTPRLEPPPYHIARVYTKKTPEDLNLYESMRQRKQQQQLQEQTIYQDALNSNSNFKTTAIGAQDVEESVDQLDYQNNISNNLEPNPEEEDQELDDTMSQHSLNSTATNNTSKASHKKSTWIFGVHKNPTVKQVTLKWENSIGFDIAELLNQVGIFVSSITPNTNAARLLNLNDKLLEIDGYDLTNANLSDAKRVLLNCGTVMNIMLSRK
For the molecule B12, the MAPPIT interaction score in assay [14] was -0.0144.

B13: Pdf (protein)
chain: MARYTYLVALVLLAICCQWGYCGAMAMPDEERYVRKEYNRDLLDWFNNVGVGQFSPGQVATLCRYPLILENSLGPSVPIRKRNSELINSLLSLPKNMNDAGK
With B13, the MAPPIT interaction score in assay [6] (pair source set: Finley_Y2H) is 2.66.

B14: eEF1gamma (protein)
chain: MVKGTLYTYPENFRAYKALIAAQYSGAQVKVADNFKFGETNKSAEFLKKFPGGKVPAFETAEGQYLSESNAIAYLLANEQLRGGKCPFVQAQVQQWISFADNEIVPASCAWVFPLLGILPQQKNSTAKQEAEAVLQQLNQKLQDATFLAGERITLADIVVFSSLLHLYEYVLEPSVRSAFGNVNRWFVTILNQKQVQAVVKDYKLCEKALVFDPKKYAEFQAKTGAAKPQQQAQQQKQEKKPKEKKEAPKKAAEPAEELDAADEALAAEPKSKDPFDALPKGTFNFDDFKRVYSNEDEAKSIPYFFDKFDAENYSIWFGEYKYNEELSKVFMSCNLITGMFQRLDKMRKAAFASVCLFGEDGNSTISGIWVWRGQDLAFTLSPDWQIDYEVYDWKKLDAKSEETKKLVTQYFSWSGTDKDGRKFNQGKIFK
Take B14: in assay [15], the MAPPIT interaction score was -0.0165.
